Most compounds without a hit are left out; they make up all but 3.8% or so of the library.
HSF-1 act: increases HSF-1 driven luciferase reporter signal; AID 504408; actives 1.7% (n = 300,000); NIH3T3-HGL HSF-1 luciferase reporter, MG132, 8 h; 100% = twice DMSO control signal; activation, % at 9 µM;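 active means mean replicate activation of at least 50% with a set share of replicates each reaching 50%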;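 further: 0% = median of the neutral control wells and 100% = twice that signal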
HSP90 refold inh: inhibitors of HSP90 luciferase refolding in rabbit reticulocyte lysate | luciferase refolding luminescence, 3 h | inhibition, % at 5.6 µM | actives 0.91% (n = 290,000) | AID 1789;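 active means inhibition above the screen-wide mean plus 3 SD, computed separately per campaign, cut at about 16% in these data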;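 further: 0% = DMSO wells and 100% = 60 µM geldanamycin wells; inhibitors lower the luminescence because luciferase stays unfolded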
HSF1 inhib: HSF1 inhibition | AID 2098 | actives 0.77% (n = 300,000) | activity change, negative = inhibition, % at 7.5 µM (by protocol) | NIH3T3-HGL HSE-luciferase, MG132-induced, luminescence 8 h; active compounds read low;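 active means more than half of replicate wells show activity change below -50%, luminescence cut by over half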;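 further: luciferase reports HSF-1 transcriptional activity via heat shock element; 0% = median of DMSO wells and -100% = zero luminescence signal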
p-CIP stab down: lowers stability of the mouse p/CIP coactivator protein; F442A p/CIP-EGFP cells, EGFP fluorescence, 16 h; Q05BA5; actives 0.01% (n = 290,000); decrease of EGFP signal, % at 10 µM;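 active means EGFP signal decrease of at least 30% at 10 µM or well 3 SD below plate mean, unless failing retest; inactive means the rest, including hits failing retest or dose response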
Target sequence (Q05BA5 1-1403): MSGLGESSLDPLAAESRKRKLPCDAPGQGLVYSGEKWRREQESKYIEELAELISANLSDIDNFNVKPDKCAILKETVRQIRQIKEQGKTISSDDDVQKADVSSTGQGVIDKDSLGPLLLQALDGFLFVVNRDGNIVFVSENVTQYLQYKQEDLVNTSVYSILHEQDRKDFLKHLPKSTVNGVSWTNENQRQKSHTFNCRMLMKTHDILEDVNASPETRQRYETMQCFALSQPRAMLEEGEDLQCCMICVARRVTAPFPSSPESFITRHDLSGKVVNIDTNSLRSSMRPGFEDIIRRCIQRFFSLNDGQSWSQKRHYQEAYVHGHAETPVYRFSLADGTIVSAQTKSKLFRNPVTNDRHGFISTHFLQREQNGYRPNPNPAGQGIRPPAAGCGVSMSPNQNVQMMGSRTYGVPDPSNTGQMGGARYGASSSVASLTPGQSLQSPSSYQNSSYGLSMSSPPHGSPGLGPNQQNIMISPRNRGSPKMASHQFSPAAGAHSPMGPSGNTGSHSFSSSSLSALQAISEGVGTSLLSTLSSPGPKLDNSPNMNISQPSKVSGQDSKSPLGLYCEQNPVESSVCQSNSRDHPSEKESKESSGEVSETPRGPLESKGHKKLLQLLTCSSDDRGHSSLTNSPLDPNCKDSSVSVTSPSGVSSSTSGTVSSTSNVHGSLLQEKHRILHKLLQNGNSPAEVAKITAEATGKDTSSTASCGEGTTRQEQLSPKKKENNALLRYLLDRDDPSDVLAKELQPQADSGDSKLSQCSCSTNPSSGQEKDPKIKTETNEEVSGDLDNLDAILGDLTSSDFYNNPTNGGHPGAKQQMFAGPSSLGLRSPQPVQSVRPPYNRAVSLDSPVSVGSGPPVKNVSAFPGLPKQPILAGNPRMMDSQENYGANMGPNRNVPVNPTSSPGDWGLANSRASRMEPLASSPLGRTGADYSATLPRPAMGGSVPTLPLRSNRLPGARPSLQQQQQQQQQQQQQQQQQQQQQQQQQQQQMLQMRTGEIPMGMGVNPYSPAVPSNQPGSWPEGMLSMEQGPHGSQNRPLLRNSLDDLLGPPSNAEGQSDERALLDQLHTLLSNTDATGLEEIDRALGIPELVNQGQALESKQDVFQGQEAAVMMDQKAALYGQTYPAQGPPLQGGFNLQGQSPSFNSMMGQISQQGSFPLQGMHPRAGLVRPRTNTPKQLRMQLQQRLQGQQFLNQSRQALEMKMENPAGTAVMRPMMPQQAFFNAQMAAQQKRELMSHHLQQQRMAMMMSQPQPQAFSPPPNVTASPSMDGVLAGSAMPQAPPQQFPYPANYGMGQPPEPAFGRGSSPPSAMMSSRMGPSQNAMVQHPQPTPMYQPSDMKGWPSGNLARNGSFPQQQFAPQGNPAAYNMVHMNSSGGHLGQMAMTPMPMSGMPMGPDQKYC
Hsp70 act: Hsp70 transcriptional activation, primary screen. HeLa Hsp70 promoter luciferase reporter, luminescence; scaled: vehicle 0, proteasome-inhibitor control 100%. AID 1203. actives 0.04% (n = 200,000). activation, % at 10 µM;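 active means activation above the mean across all tested compounds plus 3 SD, cutoff set per campaign, cut at about 5.5% in these data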;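 further: 100% = MG132 at 30 µM as the positive control and 0% = DMSO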
NALP1 yeast inh: blocks the NALP1 inflammasome reconstituted in yeast; S. cerevisiae NALP1/ASC/caspase-1 growth, X-gal OD620, 72 h; inhibition, % at 10 µM; actives 0.61% (n = 280,000); in the data active means inhibition mostly above about 24%, no sharp cut-off; inactive means mostly below about 32%
An asterisk follows results filed as active; ? = inconclusive; nt = not tested or not shown; ! = not active in a repeat.

SMILES	HSF-1 act	HSP90 refold inh	HSF1 inhib	p-CIP stab down	Hsp70 act	NALP1 yeast inh
COCc1ccc(C(=O)N(C)C2CCCN(Cc3ccccc3F)C2)o1 (stereo not drawn)	16	-1	-2	2	nt	25
Cc1cc(C)cc(N2C(=O)CC(Sc3ncn[nH]3)C2=O)c1 (stereo not drawn)	23	2	14	0	0	58*
Cc1ccc(N2C(=O)c3ccccc3C2O)nc1 (stereo not drawn)	-11	33*	-13	-2	0	14
COCCCN1Cc2cccc(C(=O)O)c2C1=O	0	nt	-3	-3	nt	38*
CCOc1cc(/C=C2\C(=O)N(c3ccc(C(N)=O)cc3)N=C2C)ccc1OC(=O)c1cccs1	19	7	0	-16	0	-18
CN1CCc2nc(SCc3ccc(Cl)cc3)c(C#N)c(-c3cccs3)c2C1	190*	3	156	nt	0	nt
NNC(=O)c1ccc(O)cc1O	-91	1	-88*	11	0	15
CCCCC[C@H](O)/C=C/[C@H]1C=CC(=O)[C@@H]1C/C=C\CCCC(=O)O	nt	0	nt	-2	0	-16
COc1ccc(C(C(=O)NC(C)(C)C)N(C(=O)CCC(=O)Nc2cc(C)on2)c2c(C)cccc2C)cc1 (stereo not drawn)	-1	-4	1	0	nt	2
COc1nnc(-c2ccc(C(=O)N3C[C@@H]4C[C@H](C3)c3cccc(=O)n3C4)cc2)c2ccccc12	-69	-1	-58*	11	0	-8
COC(=O)c1ccc2nc(C3CCCCC3)c3c(c2c1)CCC3	-11	nt	0	nt	nt	nt
O=C(NCCN1CCOCC1)NC1(C(F)(F)F)Oc2ccccc2O1	-5	-3	7	0	0	16
Cc1ccc(-n2nc(C)c(NC(=O)COC(=O)c3ccccc3NCCO)c2C)cc1	-2	nt	-5	nt	nt	nt
O=C(CSc1nnc(CNc2ccc(Cl)cc2)n1Cc1ccccc1)NCc1ccco1	63*	4	40	0	0	24
Cc1ccc(C(=O)N(C)CC(=O)Nc2ccc(N3CCOCC3)cc2)s1	19	nt	3	nt	nt	nt
O=C(Nc1cccc(Cl)c1)N1CCC(CO)(CCOc2ccccc2)CC1	95*	1	60	-2	0	10
CCn1cc(C2=NOC(C(=O)Nc3cc(OC)c(Cl)cc3OC)C2)c(C)n1 (stereo not drawn)	6	3	-8	-4	0	33*
Cc1ccc(NC(=O)CNC(=O)c2ccco2)cc1	35	-3	11	9	nt	5
CC(C)(C)c1csc(NC(=O)c2cccs2)n1	55*	2	27	3	0	36
Cc1nc(N)sc1-c1csc(Nc2cccc(C(=O)O)c2)n1	2	15	-6	-6	nt	5
COc1ccc(N)c2c1C(=O)c1ccccc1C2=O	54*	-1	31	-1	0	23
COc1ccc2nc(SCC(C)=O)c(C#N)cc2c1	84*	-6	37	-15	0	31
O=C(CCNS(=O)(=O)c1cccc2nsnc12)Nc1ccc2c(c1)OCCO2	-28	4	-27	-7	-1	6
O=c1[nH]c(CSc2ncnc3sc(-c4ccccc4)cc23)nc2ccccc12	15	-1	7	3	nt	13
CCn1c(/C=C/c2ccccc2)nc2ccccc21	?	4	39	-8	0	8
SMILES	HSF-1 act	HSP90 refold inh	HSF1 inhib	p-CIP stab down	Hsp70 act	NALP1 yeast inh
NS(=O)(=O)c1ccc(NC(=S)NC(=O)c2ccco2)cc1	-8	1	-1	-2	0	41*!
COc1ccc(OC)c(NC(=O)CS(=O)(=O)c2ccccc2)c1	-7	3	3	0	0	11
O=C(Nc1cc(-c2nc3ncccc3o2)ccc1Cl)c1ccc([N+](=O)[O-])o1	110*	4	78	-18	nt	-5
CCC(C(=O)O)n1cnc2scc(-c3ccc(C)c(C)c3)c2c1=O (stereo not drawn)	5	-2	0	2	nt	-1
CC(C)C(C(=O)NCC1CCCO1)N(C(=O)CNS(=O)(=O)c1ccc(F)cc1)C1CCCCC1 (stereo not drawn)	7	1	3	-1	nt	19
COCCC(=O)N1CCC(Oc2ccc(C(=O)NCCc3cn[nH]c3)cc2)CC1	-25	-4	-7	-35	nt	15
O=C(Nc1ccccc1)c1ccccc1O	42	1	21	0	0	-1
O=C(Cc1nc2ccccc2[nH]1)c1ccc(Br)cc1	101*	4	49	0	0	9
CCOCCCNC(=O)C1CC(=O)N(CCc2ccc(C)cc2)C1 (stereo not drawn)	0	-2	5	-7	nt	38*
O=C1S/C(=C\c2ccc(O)c([N+](=O)[O-])c2)C(=O)N1c1ccccc1Cl	10	-6	11	-8	0	28*
COc1cc2c(cc1OC)CN(C(=S)Nc1c(C)cccc1C)CC2	19	-4	-1	2	0	23
Cn1nnnc1SCC(=O)Nc1ccc2c(c1)OCO2	-3	-2	-2	-13	0	14
CC1CC(C)CN(C(=O)c2ccc3c(=O)n(Cc4ccc5c(c4)OCO5)c(=S)[nH]c3c2)C1 (stereo not drawn)	65*	-3	23	-8	0	-2
CCCOc1ccc(-c2c(C(=O)N/N=C(\C)c3cccs3)nnn2-c2nonc2N)cc1	-1	0	-1	1	nt	6
O=C(Nc1ccccc1)C(=O)Nc1cccnc1	49	16*	17	-10	nt	3
CCCN1CCN(C(=O)c2oc3ccccc3c2NC(=O)C2CC2)CC1	-2	-1	-2	3	nt	11
CCNC(=O)CSc1nnc(CN2CCCCCC2=O)n1-c1ccccn1	0	0	-7	-61	0	0
COc1ccc(-c2csc(NC(=O)CSc3nc(SC)ns3)n2)cc1	71*	-7	24	-5	0	34
Cc1[nH]nc(-c2ccc(O)c(C)c2O)c1-c1cnn(-c2ccccc2)c1	67*	-2	29	-2	0	0
O=C(N/N=C1/CCc2ccccc21)C1CC1	-3	-2	-5	-32	0	7
Cc1cc(C)c(S(C)(=O)=O)c(NN)n1	-11	1	-2	-2	0	-4
O=C(Nc1ccc(N2CCOCC2)c(Cl)c1)c1cc2ccccc2o1	55*	-4	31	7	0	14
Cc1ccccc1-c1noc(CNC(=O)c2ccco2)n1	0	-5	1	6	nt	11
CSc1cccc(NC(=O)c2sc3nc4n(c(=O)c3c2C)CCC4)c1	64*	-5	44	-6	nt	4

Source: PubChem BioAssay (several laboratories)
